High-throughput results: PubChem BioAssay, The Scripps Research Institute Molecular Screening Center
Hits are enriched below; roughly 2.3% of the tested compounds scored in any of these assays.
CHO-K1 Ca ag: nonselective activator or artifact in parental CHO-K1 cells | Fluo-8 calcium fluorescence; scaled to maximal ATP response, vehicle zero | activation, % at 3 µM | 360,000 tested, 0.48% active; in the data active = activation above about 15%;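 note: untransfected CHO-K1 host cells lacking M1 receptor as counterscreen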
CHRM1 antagonist: antagonists of human M1 muscarinic receptor; 360,000 tested, 1.3% active; AID 588852; CHO-K1 hM1, Fluo-8 calcium fluorescence, ACh EC80 antagonist; inhibition, % at 3 µM;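 active = percent inhibition above its own plate's cutoff, namely the mean of that plate's compound wells plus 3 SD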;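 note: peak over basal fluorescence ratio during 140 s after agonist addition; 0% = ACh EC80 plus DMSO and 100% = DMSO alone without agonist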
Target sequence (P11229 whole entry, looked up): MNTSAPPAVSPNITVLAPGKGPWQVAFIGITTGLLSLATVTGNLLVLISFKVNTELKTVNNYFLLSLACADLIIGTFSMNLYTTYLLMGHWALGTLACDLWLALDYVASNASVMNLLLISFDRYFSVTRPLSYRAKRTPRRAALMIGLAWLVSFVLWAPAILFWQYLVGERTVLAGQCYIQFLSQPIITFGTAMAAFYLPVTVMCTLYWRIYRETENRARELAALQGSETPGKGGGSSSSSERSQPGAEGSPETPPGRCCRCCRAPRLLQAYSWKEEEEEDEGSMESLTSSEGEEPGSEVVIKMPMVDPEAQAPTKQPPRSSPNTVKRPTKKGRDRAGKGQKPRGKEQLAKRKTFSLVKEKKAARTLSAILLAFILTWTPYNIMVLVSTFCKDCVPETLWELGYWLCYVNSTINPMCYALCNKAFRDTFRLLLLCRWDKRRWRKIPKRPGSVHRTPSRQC
CHO-K1 Ca PAM: counter-screen for M1 PAMs: effect in parental CHO-K1 cells; ATP EC20, Fluo-8 calcium fluorescence; 0% at ATP EC20, 100% at ATP max; activation, % at 3 µM; 360,000 tested, 0.02% active; AID 602247;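 active = activation above the run cutoff, the mean activation of all test compounds plus 3 SD, cut at about 40% in these data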;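 note: peak over basal fluorescence ratio in a 140 s read after ATP addition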
M1 PAM: human CHRM1 positive allosteric modulation; CHO-K1 hM1, Fluo-8 calcium fluorescence, ACh EC20; 0% = ACh EC20, 100% = maximal ACh; activation, % at 3 µM; 360,000 tested, 0.088% active; in the data active = activation above about 19%, passing the limit was not always enough
CHO-K1 Ca antag: counter-screen for M1 antagonists: effect in parental CHO-K1 cells. inhibition, % at 3 µM. ATP-induced calcium, Fluo-8 fluorescence. 360,000 tested, 0.6% active;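 active = inhibition above a per-plate cutoff, the plate's mean sample inhibition plus 3 SD, cut at about 24% in these data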;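 note: 0% = DMSO plus EC80 ATP and 100% = DMSO alone without ATP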
CHRM1 agonist: human M1 muscarinic receptor agonism | activation, % at 3 µM | 360,000 tested, 0.33% active | P11229 | CHO-K1 hM1, Fluo-8 calcium fluorescence, agonist mode; 0% DMSO, 100% acetylcholine EC100;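 active = activation above the run's mean compound activation plus 3 SD, cut at about 16% in these data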;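 note: peak over basal fluorescence ratio within a 140 s kinetic read after compound addition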
Active calls of the source: *; . = not tested or not shown.

SMILES | CHO-K1 Ca ag | CHRM1 antagonist | CHO-K1 Ca PAM | M1 PAM | CHO-K1 Ca antag | CHRM1 agonist
O=C(O)c1ccc2c(c1)C(=O)N(c1cccc(-c3nc4ccccc4s3)c1)C2=O | -0.5 | -5.9 | -6.0 | 2.2 | 24.3* | -4.0
CCC1(c2ccc(OC)cc2)NC(=O)N(CC(=O)N2CCc3ccccc32)C1=O (stereo not given) | 11.1 | 6.6 | 23.0 | -3.0 | 6.2 | 28.7*
CC(C)(C)OC(=O)NCCCC[C@@H](C(=O)NCCCCCCCCCCC(=O)N1CCN(C(=O)OC(C)(C)C)CC1)n1cc(CCO)nn1 | 1.3 | -4.2 | 11.2 | -9.8 | -1.6 | -5.6
CCOC(=O)N1CCC(NCCNC(=O)c2ccco2)CC1 | 0.5 | 21.0 | -6.5 | -7.3 | -2.5 | -2.3
CC(=O)c1cn(CCOc2cc(C)ccc2C)c2ccccc12 | 4.8 | 26.0* | 4.5 | -9.9 | 14.5 | 2.4
O=c1[nH]c(/C=C\c2cccc(F)c2)nc(O)c1[N+](=O)[O-] | 0.9 | -20.1 | 40.8* | 8.0 | -60.0 | 3.9
c1ccc(CN2CCC(Nc3nc(-c4cccs4)nc4ccccc34)CC2)cc1 | 15.8* | 1.6 | 20.5 | 7.9 | -4.2 | -0.7
Cc1ccc(-n2c(-c3ccccc3)c[n+]3c2CCc2ccccc2-3)c(C)c1 | 4.0 | 54.6* | 6.5 | -21.1 | 13.4 | -6.1
COc1ccc(S(=O)(=O)Nc2cccc(N(C)S(C)(=O)=O)c2)cc1Br | 15.6* | 9.4 | 14.7 | -1.4 | 1.8 | 4.3
O=C(CCS(=O)(=O)Cc1cccc(Cl)c1)NCCc1ccccc1 | 2.7 | -0.7 | 8.3 | -0.4 | -4.7 | -5.5
C/C(=N/NC(=O)CN1CCN(Cc2ccccc2Cl)CC1)c1ccncc1 | 0.0 | 2.4 | 22.2 | -2.5 | -13.8 | -13.3
CCn1c(CCn2ccnc2C)n[nH]c1=S | 0.8 | 30.1 | 6.4 | -15.9 | -17.7 | 27.9*
O=S(=O)(c1ccc(NC(=S)NCc2cccnc2)cc1)N1CCCCC1 | 10.0 | 44.0* | -6.2 | -16.6 | 3.0 | 3.7
NC(=O)c1ccsc1NC(=O)COC(=O)/C=C/c1ccc([N+](=O)[O-])cc1 | 12.5 | 6.5 | 1.3 | -8.3 | -3.0 | 2.3
O=C1CCCN1CCCNc1nc(NCc2cccs2)nc2ccsc12 | 55.8* | 67.7* | -11.5 | -32.6 | 21.6 | 68.7*
O=C(N/N=C/c1ccccc1)c1ccc(CN2C(=O)c3cccc4cccc2c34)cc1 | 1.2 | -7.7 | 17.8 | 10.4 | -8.8 | 43.4*
O=c1[nH]cnc2c1ncn2C1OC(CO)CC1F (stereo not given) | 0.1 | 2.5 | -0.6 | 1.9 | 1.2 | -3.4
COc1cc2c(cc1OC)C(c1ccccc1)N(Cc1ccc(S(=O)(=O)NC(=O)c3ccco3)cc1)CC2 (stereo not given) | 0.3 | . | -0.7 | . | -14.6 | .
CC(C)c1ccc(NC(=O)C[n+]2ccn(C3=C([O-])c4ccccc4C3=O)c2)cc1 | 17.9* | 8.0 | -4.8 | -7.6 | -3.2 | -5.7
CCOC(=O)CN(C(=O)CNC(=O)c1ccco1)C(C(=O)NC1CCCC1)c1ccccc1OCC (stereo not given) | 1.6 | -2.5 | 14.2 | 7.3 | -0.7 | -3.2
O=C(CCCCCn1c(=S)[nH]c2ccc(N3CCOCC3)cc2c1=O)NC1CCN(Cc2ccccc2)CC1 | 0.2 | 50.1* | -7.7 | -25.9 | 3.9 | -8.8
CCOC(=O)N1CCC(NCCNC(=O)c2ccc(F)c(F)c2)CC1 | 0.7 | 74.5* | -17.9 | -31.3 | 2.7 | 63.9*
OC1(c2ccc(Br)cc2)CCN(Cc2cccc(Br)c2)CC1 | 0.9 | 35.2* | 11.8 | -17.0 | -8.9 | 4.8
Cc1cc(/C=C(/C#N)c2cccc(F)c2)c(C)n1-c1cccnc1 | 2.5 | 33.6* | -4.2 | -35.1 | -15.8 | -13.3
O=C(NC1CCN(Cc2ccccc2)CC1)C1CCCN(c2nnc(-n3cccc3)s2)C1 (stereo not given) | -0.7 | -3.9 | 19.2 | -7.8 | -11.7 | -12.0
SMILES | CHO-K1 Ca ag | CHRM1 antagonist | CHO-K1 Ca PAM | M1 PAM | CHO-K1 Ca antag | CHRM1 agonist
CN1C(=O)c2cccc3c(Br)ccc(c23)C1=O | 1.4 | -17.4 | 15.8 | 6.0 | -12.0 | -4.2
CC1CCN(S(=O)(=O)c2ccc(Oc3ccc([N+](=O)[O-])cc3)cc2)CC1 | 5.0 | 29.8* | -1.9 | -18.1 | -0.1 | -6.2
CC1(C#CC[N+]2(C)CCCCC2)CCC2C(O1)c1ccccc1OC2(C)C (stereo not given) | 0.0 | 81.9* | 17.1 | -5.3 | -19.5 | 102.8*
COc1ccc(CN(C(=O)Cc2c[nH]c3ccccc23)C(C(=O)NC2CCCCC2)c2ccc(C)o2)cc1 (stereo not given) | 1.6 | 14.3 | 4.8 | -10.1 | -1.3 | -6.9
Cc1ccc(C2NC(=O)c3ccccc3O2)cc1 (stereo not given) | 18.8* | -11.1 | 20.7 | 11.6 | -4.1 | 2.4
Cc1ccc(CSCC(=O)N(C)CC(=O)Nc2ccccc2C(F)(F)F)cc1 | 1.9 | -16.4 | -0.9 | 7.2 | -4.0 | 1.0
O=C(O)CCc1ccc(S(=O)(=O)Nc2cc(C(F)(F)F)ccc2N2CCCC2)cc1 | 1.3 | -6.3 | -10.9 | 6.7 | 2.9 | -4.6
COc1ccccc1C(CNC(=O)c1cccc(S(=O)(=O)Nc2ccc(F)cc2)c1)N1CCCC1 (stereo not given) | 0.4 | 100.6* | -5.9 | -30.9 | -1.0 | -8.2
CC1=CC(=O)C=C(C)C1=NOS(=O)(=O)c1ccccc1 | 11.4 | 18.5* | 20.2 | 4.3 | -2.5 | 11.1
COc1cccc(CN2CCN(C(=O)c3ccc(-c4ccccc4)cc3)CC2)c1 | 15.6* | 9.5 | 10.6 | -3.1 | 5.2 | -3.9
O=C(Nc1cccc(Cl)c1)Nc1cc(S(=O)(=O)N2CCCCC2)ccc1Cl | 0.7 | 25.3* | -15.4 | -18.8 | 38.4* | -2.7
Cc1cc(/C=C(\C#N)C(=O)NCc2ccco2)c(C)n1-c1cccnc1 | 5.4 | -8.9 | 19.9 | 1.9 | -15.9 | -2.3
COc1ccc(NC(=S)N(CCCN2CCCC2)Cc2ccco2)cc1 | 0.1 | 36.1* | 17.9 | -19.9 | -9.8 | -7.7
CCn1ccc(C(=O)Nc2ccc(Cl)cn2)n1 | 3.7 | 32.6* | -6.6 | -19.4 | 20.5 | -0.3
CCOc1ccc(-n2c(-c3ccc(Cl)cc3)c[n+]3c2SCC3)cc1 | 0.6 | 50.2* | 17.9 | -19.3 | -16.0 | -6.7
CN1/C(=C\C=C2/SC(=S)N(CC(=O)O)C2=O)C(C)(C)c2ccccc21 | 30.5* | 37.0* | 13.2 | -16.8 | 12.3 | 130.5*
COc1cc2c(cc1OC)CN(CC(=O)Nc1ccc(S(=O)(=O)N3CCCC3)cc1)CC2 | 1.6 | 9.6 | 4.6 | -7.2 | -10.8 | -5.5
Cc1nc2sccn2c(=O)c1S(=O)(=O)NCC1CCN(Cc2ccccc2Cl)CC1 | 0.9 | 39.2* | 16.6 | -36.5 | -17.3 | -14.2
CN(C)S(=O)(=O)c1cc(NC(=O)CN2CCN(c3ccccc3O)CC2)ccc1Cl | 3.2 | -5.1 | 1.4 | 9.3 | -11.7 | -0.2
CC(C)C[C@H]1CNC(=O)C(=O)N1CC1CCN(CC2CCC(C)CC2)CC1 (stereo not given in full) | -0.3 | 39.1* | -8.0 | -18.7 | 22.2 | -11.3
CC1CCCCC1NC(=O)C1CCCN(S(=O)(=O)c2ccc(-n3cnnn3)cc2)C1 (stereo not given) | 0.5 | -7.2 | -1.1 | 8.2 | -3.5 | -2.9
Cc1ccc(OCCC(=O)OCC(=O)c2c(N)n(CC(C)C)c(=O)n(C)c2=O)cc1 | 12.2 | 26.0 | -1.0 | -16.1 | 0.7 | -1.9
CCOC(=O)C1CCCN(C(=O)c2ccc(Cl)cc2)C1 (stereo not given) | 0.4 | 1.6 | 10.4 | 2.6 | -20.2 | -7.6
